A selection: hits, their analogues and other compounds. The true share with any hit is near 7.6%.
RORgamma inh: qHTS for inhibitors of ROR gamma transcriptional activity; hit rate 5.4% among 310,000; Drosophila S2 Gal4-RORgamma UAS-luciferase reporter, 20 h; Nuclear receptor ROR-gamma (Mus musculus), P51450; Potency, µM (titrated, usually from 53.6 µM), most hits filed as inhibitors; further: nearly all actives have a fitted effect of over 60% in size
Target sequence (P51450 whole entry, looked up, the tested form may be a part): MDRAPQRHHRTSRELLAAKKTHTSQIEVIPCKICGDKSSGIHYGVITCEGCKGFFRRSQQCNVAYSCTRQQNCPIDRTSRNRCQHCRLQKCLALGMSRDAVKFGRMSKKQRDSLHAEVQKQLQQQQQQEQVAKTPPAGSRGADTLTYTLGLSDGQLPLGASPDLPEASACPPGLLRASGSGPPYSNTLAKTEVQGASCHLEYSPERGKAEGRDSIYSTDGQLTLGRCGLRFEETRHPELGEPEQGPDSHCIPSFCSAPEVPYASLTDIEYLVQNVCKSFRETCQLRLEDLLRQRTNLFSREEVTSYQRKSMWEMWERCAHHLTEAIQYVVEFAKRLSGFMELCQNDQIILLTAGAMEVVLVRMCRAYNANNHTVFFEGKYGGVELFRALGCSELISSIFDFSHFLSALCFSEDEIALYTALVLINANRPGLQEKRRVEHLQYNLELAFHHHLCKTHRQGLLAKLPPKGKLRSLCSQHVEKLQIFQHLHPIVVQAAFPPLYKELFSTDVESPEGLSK
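Schneider cells (Drosophila), stable Gal4 DBD–ROR gamma + UAS-luc; 1 hr cmpd preincubation; Cu2+ induction 700 uM final; 20 hr ambient; luminescence.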
VP16 counter: VP16 counterscreen qHTS for inhibitors of ROR gamma transcriptional activity. Potency, µM (series often up to 53.6 µM), usual class: inhibitors. Drosophila S2 Gal4-VP16 UAS-luciferase, luminescence, 20 h. hit rate 3.5% among 310,000;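 further: Gal4-VP16 expression switched on by copper sulfate through the metallothionein promoter; nearly all actives have a fitted effect of over 50% in size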
BRCA1 expr act: qHTS Assay to Identify Small Molecule Activators of BRCA1 Expression | MCF7-BRCA1-FFLuc reporter, luminescence, 48 h; response scale: scaled: vehicle 0%, 10 µM genistein 100% | Potency, µM (highest dose often 46.1 µM), usual class: activators | hit rate 1.1% among 380,000 | AID 624202, 2012; further: nearly all actives have a fitted effect of over 80% in size
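Luminescence from a BRCA1-driven firefly luciferase in MCF7 cells was read after 48 h compound exposure at 37 C. Data normalized against DMSO and a 10microM genistein activation control, then curve-fitted across the titration.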
ELG1 DNA repair: qHTS screen for small molecules that inhibit ELG1-dependent DNA repair in human embryonic kidney (HEK293T) cells expressing luciferase-tagged ELG1 | HEK293T ELG1-luciferase reporter, luminescence, 16 h; DNA damage induced by 5-fluorouridine | Potency, µM (titrated, usually from 46.1 µM), most hits filed as inhibitors | hit rate 2.3% among 330,000 | AID 504467, 2011; further: nearly all actives have a fitted effect of over 55% in size
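In this reporter screen, reduction of luminescence relative to DMSO vehicle indicated activity. Compounds and 5-fluorouridine were added together to 2,000 cells per well, incubated for 16 hr at 37 °C, then developed with ONE-Glo.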
p53 reactivator: qHTS assay for re-activators of p53 using a Luc reporter; H1299 p53-A138V BP100-luciferase reporter, luminescence, 24 h; Potency, µM (doses to about 92.2 µM), usual class: activators; hit rate 0.063% among 320,000; further: nearly all actives have a fitted effect of over 45% in size
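H1299 (p53-null), stable ts p53-A138V + BP100-Luc; 1000 cells/well, Opti-MEM/10% FBS; cpd 4 pt, 1:5; 24 h, 37 deg C, 5% CO2; detection reagent 10 min RT; luminescence.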
Giardia killer: Small Molecules that selectively kill Giardia lamblia: qHTS. hit rate 0.15% among 340,000. Giardia lamblia trophozoite viability. activity change, % at 7.66 µM, hits read low. AID 540267, 2011; in the data active means activity change below about -80%; inconclusive means between about -30% and that limit;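 further: parasites exposed to compound for two days anaerobically before the ATP read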
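Viability, read as ATP luminescence: trophozoites at 100 cells/well, compound added, 48 hrs anaerobic at 37 deg C, then 15-30 min room-temperature development before reading.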
Hits are given with their value; i = inactive; ? = inconclusive; nt = no result shown. Unless noted, the call rests on the fitted dose curve; in most records, active means well fitted curve in the direction sought with a large enough effect; inconclusive means small, poorly fitted or top-dose-only effect, or another doubt; inactive means no such curve, though single readings can be large; an effect the other way counts as inactive or inconclusive.

SMILES	RORgamma inh	VP16 counter	BRCA1 expr act	ELG1 DNA repair	p53 reactivator	Giardia killer
Cc1ccc(-n2nnnc2C(Cl)c2nnnn2-c2ccc(C)cc2)cc1	11µM	8.9µM	i	i	i	i
C/C(=N\NC(=O)c1cc2ccccc2cc1O)c1ccc(C)o1	8.9µM	?	i	?	i	i
O=C1/C(=C\c2cc(Br)cc(Br)c2O)SC(=S)N1Cc1ccccc1	12.6µM	?	i	23.1µM	i	i
O=C(Nc1ccccn1)C1CCCN(c2ncnc3c2nc2n3CCCCC2)C1 (configuration not stated)	i	i	i	i	i	i
O=S(=O)(Cc1cc(NCc2ccccc2)nc(-c2ccncc2)n1)c1ccccc1	i	i	i	?	i	i
O=C(CNC(=O)c1cccc(F)c1)N/N=C/c1cc(Br)ccc1OC(=O)/C=C/c1ccco1	3.55µM	7.94µM	i	i	?	i
Clc1ccc(-c2nnc(-c3cccnc3)o2)cc1	?	i	7.9µM	?	nt	i
O=C(Nc1nnc(-c2ccc3c(c2)CCCC3)o1)C1CCCCC1	?	i	i	i	i	i
O=C(Cc1ccccc1)c1ccc(O)cc1	nt	nt	11µM	nt	nt	i
CC(=O)NCCC(=O)Nc1sc2c(c1-c1nc3ccccc3[nH]1)CCCC2	i	i	i	15µM	i	i
CCOC(=O)N1CCN(C(=O)CCc2c(C)nc3nc(C)nn3c2C)CC1	i	i	i	i	i	i
O=C(Nc1nc(-c2ccc(F)cc2)cs1)C1CCN(C(=O)c2ccc(F)cc2)CC1	nt	nt	i	18.3µM	i	i
Cc1nc2sc3c(c2c(=O)[nH]1)CCCCC3	i	i	i	?	i	i
Fc1cccc(Cl)c1Cn1nnc(-c2ccc3c(c2)OCO3)n1	?	i	8.9µM	?	?	i
COc1cc(OC)cc(C2=Cc3ccccc3C(CC(C)=O)N2c2ccc(-c3cncnc3)cc2)c1 (configuration not stated)	nt	nt	i	nt	nt	nt
Cc1nc(C(=O)NNC(=O)c2ccc(Cl)cc2)cs1	4µM	?	i	?	i	i
Cc1ccc(N/C(C(Cl)=C(Cl)Cl)=C(/Cl)[N+](=O)[O-])c(C)c1	?	i	i	i	i	-94.4
CCOc1ccccc1N(CC)C(=O)c1cc2c(=O)[nH]c3ccc(C)cc3c2s1	nt	nt	i	nt	nt	nt
O=C(Nc1ccccc1C(=O)O)c1cc(S(=O)(=O)Nc2cccc(F)c2)ccc1Cl	i	i	i	i	nt	i
COc1ccc(/C=N/n2c(N)nc3ccccc32)cc1OC	13µM	?	i	?	i	i
CN1CCSc2ccc(C(=O)Nc3cc(F)ccc3F)cc21	i	i	12.6µM	?	?	i
Cc1ccc(C(=O)NCC(=O)OCC(=O)N(CC(C)C)c2c(N)n(Cc3ccccc3)c(=O)[nH]c2=O)s1	nt	nt	i	nt	nt	nt
CCOC(=O)Cn1c(=NC(=O)C2CC2)sc2c(C)cc(C)cc21	i	i	i	?	i	i
COc1cccc(-n2nc(C(N)=O)c(O)cc2=O)c1	i	i	i	i	i	i
CC1CCCC/C1=N\NC(=S)Nc1ccccc1 (configuration not stated)	i	i	i	i	i	i
SMILES	RORgamma inh	VP16 counter	BRCA1 expr act	ELG1 DNA repair	p53 reactivator	Giardia killer
C#CCOc1nc(Nc2cccc([N+](=O)[O-])c2)nc(OCC#C)n1	i	i	i	18.3µM	i	i
CCOC(=O)c1cc(CC)sc1NC(=O)COc1ccc2c(C)cc(=O)oc2c1	i	i	i	i	i	i
COc1ccc(NC(=O)O/N=C2/CCCc3ccc(OC)cc32)cc1	i	i	i	i	i	i
COc1ccccc1NC(=O)COC(=O)c1cnccn1	i	i	i	i	i	i
CCOC(=O)C1CCCN(C(=S)Nc2ccc(C)cc2C)C1 (configuration not stated)	11µM	?	i	i	i	i
Cc1ccc(Nc2cc(-c3ccccc3)nc3ncnn23)cc1	11.2µM	?	i	i	i	i

Assay outcomes as filed in PubChem.
